From the OligoGym collection

biological target: CDKL2; assay: pooled miR-30 sensor sort-seq; sequence = guide strand; details: shRNA
Further: reference of the scale not given here.

Sequence | sensor-assay potency score (higher = more potent)
TTTAACTGTAGTTCTTGGGAAA | -0.938
TTAGTAACTTGATTTCTCGCAT | 0.346
TTTAAATAGTTTATAATCCTTA | -0.355
TTTCTTTCTTCAACTAAGGAAT | -1.1
TTAGATAAAGAAACATTTCTGG | 0.295
TTCAACTAAGGAATCATCTTTT | 0.409

biological target: CDKN2B; assay: as above; details: shRNA

Sequence | sensor-assay potency score (higher = more potent)
TATTTCTTAGTCTGACCTCTGC | -0.197
TTTAGCATCTGTCGTCGCTTGC | 0.0347
TTTACTGCATAAGTGCATCTAT | 0.135
TTTTAGCATCTGTCGTCGCTTG | 0.0607
TAAGAAAATAAAGTCGTTGTGG | 0.511
TCATCCTGTGTAGTCTGCCTGC | -0.705
TGTCGCACCTTCTCCACTAGTC | -0.304
TCCCGAAACGGTTGACTCCGTT | -1.06
TAATTTACTGCATAAGTGCATC | -0.823
TTGACTCCGTTGGGATCCGCGC | -1.43
TAGCATCTGTCGTCGCTTGCAC | -0.163
TGCACCGGTCGGGTGAGAGTGG | -1.46
TTGGAGTGAACGCATCGACTGC | -0.833
AGGTACCCTGCAACGTCGCGGT | -1.5
TATAATGATCAAGCAACCCTGG | 0.0689
AAACGGTTGACTCCGTTGGGAT | -1.42
TTAACTGAGAGCCACTAGTTAT | -1.26
TAGTCTGACCTCTGCACCCTGA | -1.07
TTTCTTAGTCTGACCTCTGCAC | 0.0018
TTCCAGGAGCTGTCGCACCTTC | -0.732
ATCATGCACCGGTCGGGTGAGA | -1.72
TTTTTCAGCAATCTTTTGGGAA | -0.00426
TGCGCAGGTACCCTGCAACGTC | -1.43

biological target: CEACAM7; assay: as above; details: shRNA

Sequence | sensor-assay potency score (higher = more potent)
AATCATGATGCTGACAGCGGTC | -0.463
ATATCCTATAATTCGATAGTTG | -1.04
TATATTGTCTCTCGACCGTTGT | -0.124
TGACTCATAGCGGACATTCAGG | -0.817
AATATCTTTGTTCTCCACCGGA | -0.351
TAAAACCACAATATCTTTGTTC | 0.0103
TTCATTCACAAGATTTTCTTTT | -0.349
TTATATTTTTTACATATCCTAT | -0.681
TAACGTTCTGGATCAGCAGGGT | 0.257
AACTCTAACAGGGACCACCGTG | -1.13
TACTTCTTCATTCACAAGATTT | -1.52
